Consider 40 compounds from PubChem BioAssay (NCI).

The structures appear in SMILES notation. About 83,000 compounds went through this panel and 20% of them were active in at least one assay; those are over-represented in the sample as a whole.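 Activity criterion: percent growth below 10, measured after cells in 96-well plates were exposed to a single compound concentration for 48 hours.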 Values without a mark were called inactive. Active and inactive are the calls of the source.

The assay deals with HL-60(TB) leukemia. Nature of the assay: NCI-60 one-dose screen, 48 h (100 = growth as untreated, 0 = no growth, -100 = all killed). Particulars: 10 µM unless noted.
For `O=C(NC(=S)Nc1ccc(Cl)cc1)c1ccccc1`, the growth was 60.5%.
Consider `NC(=O)SCC(=O)Nc1ccccc1-c1ccccc1`, for which the growth was 80.3%.
As for `Cc1cc(C)c(C(=O)OC(C)CNC2CCCCC2)c(C)c1` (stereo not given), the figure is 87.5%; as for `CCCCCc1ccnc(CC(=O)c2ccc(OC)cc2)c1`, 110%; as for `N#Cc1nc(-c2cccc(Br)c2)cc(-c2ccc(Nc3nc(N4CCCCC4)nc(N4CCCCC4)n3)cc2)c1N`, -16.4% (active).
As for `CCC(C)Oc1cc(/C=N/NC(=O)c2cnn3c2NC(c2ccccc2)C3)ccc1OC` (stereo not given), the figure is 32.2%.
On to `COc1ccc(-c2nn(-c3ccc(NC(=O)c4cc(C(F)(F)F)cc(C(F)(F)F)c4)cc3)cc2-c2ccncc2)cc1Cl`, for which the growth is 73.6%.
Turning to `O=C(O)CCNS(=O)(=O)c1ccc(-c2ccccc2)cc1`, the growth is 188%.
As for `Nc1cc2[nH]c(=O)c3ccccc3c2cc1Br`, the figure is 125%; as for `CCOC(=O)c1nc2c3ccccc3ccn2c1C(=O)OC`, 94.9%; as for `CNC(=O)c1cc(Oc2cccc3nc(Nc4ccc(F)c(Cl)c4)ccc23)ccn1`, 31.1%.
In the case of `COc1ccc(C2C=C(c3ccc(Cl)cc3)N=C3SC=C(C)N32)c(Br)c1` (stereo not given), the growth was 7.64% (active).
The same measure for `COc1ccc(-c2nnc(COc3ccc(C(=O)/C=C/c4ccco4)cc3)o2)cc1`: 79.7%; for `[Cu+].[NH-][C@H]1C[N-]C(=O)[C@H]([C@H]2CCN=C(N)N2)[N-]C(=O)/C(=C\NC(N)=O)[N-]C(=O)[C@H](CNC(=O)C[C@@H](N)CCCN)[N-]C(=O)[C@H](CO)[N-]C1=O`: 104%; for `O=C(O)c1ccc(N=CC(=O)c2ccc(-c3ccccc3)cc2)cc1`: 77.4%.
As for `Nc1c2c(nc3ccc(Cl)cc13)CC(c1ccccc1)CC2=O` (stereo not given), the figure is 11%.
On to `O=[N+]([O-])c1cccc2nsnc12`, for which the growth is 104%.
On to `CN1CCC(OC2c3ccccc3CCc3ccccc32)CC1`, for which the growth was 99.1%.
As for `CC[C@H](C)[C@H]1NC(=O)[C@@H](N[C@](C)(O)[C@@H](N)CC(C)C)[C@@H](C)OC(=O)[C@H](Cc2ccc(OC)cc2)N(C)C(=O)[C@@H]2CCCN2C(=O)[C@H](CC(C)C)NC(=O)[C@@H](C)C(=O)[C@H](C(C)C)OC(=O)C[C@@H]1O`, the figure is -27.7% (active).
As to `Cc1nn(-c2ccccc2)c(Oc2ccccc2)c1/C=N/NC(=O)Cn1c(=O)sc2ccccc21`, the growth is 5.9% (active).
As for `C=CCN1C(=O)c2cccc3c(-c4ccc5c(c4)ncn5C4CCCCC4)ccc(c23)C1=O`, the figure is 25.5%.
The same measure for `O=CN1N=C(c2ccc(F)cc2)CC1c1cccc(Nc2ccnc3cc(C(F)(F)F)ccc23)c1` (stereo not given): 8.69% (active).
Take `CC(=O)c1c[nH]c2ccccc12`: the growth is 114%.
The same measure for `Cc1cc(NN=C(c2ccc(O)cc2)c2ccc(O)cc2)c([N+](=O)[O-])cc1[N+](=O)[O-]`: 66.9%.
The same measure for `O=C(Nc1ccncc1)C(=O)c1cn(S(=O)(=O)c2cccc(Cl)c2F)c2ccccc12`: 68.5%; for `COc1ccc(-c2cc(-c3cc(OC)c(OC)c(OC)c3)nc(N3CCOCC3)c2C#N)cc1`: 51.4%; for `CSC1=CC(=O)c2ccccc2C1=O`: -49.5% (active).
The same measure for `Cc1ccc(Nc2nc(N)nc(N)c2N=O)cc1Cl`: 67.9%; for `S=c1sc2c(Cl)nc(-c3cccnc3)nc2n1-c1ccccc1`: -52.5% (active).
In the case of `CC(=O)OC(C)c1cccc(C#N)c1` (stereo not given), the growth was 105%.
Turning to `COc1ccc(-c2nc(Nc3nc4ccccc4[nH]3)nc(N)c2C#N)cc1`, the growth was 97.8%.
As for `COc1cc(OC)c2c(=O)cc(-c3ccccc3)oc2c1`, the growth was 72%.
As for `O=S(=O)(NCCCNc1cc(-c2cn(-c3ccccc3)nc2-c2cccc(O)c2)ccn1)c1cccc(F)c1`, the figure is 39.1%; as for `CCOC1(OCC)OC(c2ccccc2)=C(C#N)C(/C=C\c2ccccc2)C1(OCC)OCC` (stereo not given), 80.1%.
For `C=CCNc1nc(NN2C(=O)c3cccc4cccc(c34)C2=O)nc(-n2cnc3ccccc32)n1`, the growth is 93.9%.
Regarding `Cc1cccc2c(=O)c3c(sc12)c(N1CCNCC1)nc1ccccc13`, the growth was 52.9%.
As for `COc1ccc(NC(=O)Nc2ccccc2CNc2nc(Nc3ccc(OCCN4CCCC4)cc3)ncc2Cl)cc1`, the figure is -43.7% (active).
Consider `Cc1nn(-c2cc(=O)[nH]c3ccccc23)c(N)c1C#N`, for which the growth was 102%.
The same measure for `CCOC(=O)c1ccc[nH]1`: 79.7%; for `CCN1C(=O)N(CC)C2C1NN=c1s/c(=C3\C(=O)N(C4CCCC4)c4ccccc43)c(=O)n12` (stereo not given): -44.5% (active).
